Pf growth 96h: Primary qHTS for delayed death inhibitors of the malarial parasite plastid, 96 hour incubation. P. falciparum luciferase reporter growth, 96 h. Potency, µM (top dose mostly 28.7 µM), for inactives: at the highest dose activity change, negative = inhibition, hits mostly inhibitors. actives 6.9% (n = 320,000). AID 504834, 2011; note: potency is the fitted concentration of half-maximal effect; % is set by controls: 0 for no effect and ±100 for the full control effect
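96 h incubation, 37 C, 5% CO2, of luciferase-reporter P. falciparum-infected RBCs (2% hematocrit, 0.05% parasitemia final) with test compounds; endpoint luminescence.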
Pf growth 48h: Primary qHTS for delayed death inhibitors of the malarial parasite plastid, 48 hour incubation | AID 504832, 2011 | actives 5.9% (n = 310,000) | Potency, µM (top dose mostly 28.7 µM), for the others: at the top dose activity change, negative = inhibition, hits mostly inhibitors | P. falciparum luciferase growth in erythrocytes, 48 h; note: potency is the fitted concentration of half-maximal effect; % is set by controls: 0 for no effect and ±100 for the full control effect
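Cell-based growth assay: transgenic P. falciparum expressing firefly luciferase, cultured in red cells within RPMI 1640 containing 0.5% w/v Albumax, 24 mM bicarbonate and gentamycin. A drop in luciferase activity indicates inhibition.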
Sm TGR block: qHTS Assay for the Inhibitors of Schistosoma Mansoni Peroxiredoxins. purified TGR, DTNB reduction, TNB absorbance 405 nm. AID 485364, 2010. Potency, µM (top dose mostly 114 µM), for the others: top-dose activity change, negative = inhibition, most hits filed as inhibitors. actives 3% (n = 360,000); note: potency is the fitted concentration of half-maximal effect; % is set by controls: 0 for no effect and ±100 for the full control effect; nearly all actives have a fitted effect of over 60% in size
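First, TGR (20 nM dispensed) and NADPH were mixed with compound. Second, a 15 min room-temperature incubation followed. Third, further NADPH and then DTNB were added to start the reaction. Finally, TNB absorbance was monitored kinetically.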
SARS PLpro yeast-1: qHTS of Yeast-based Assay for SARS-CoV PLP; S. cerevisiae expressing SARS-CoV PLpro, growth rescue; Potency, µM (highest dose often 32.9 µM), for the others: top-dose activity, positive = growth rescue, actives largely listed as activators; actives 0.19% (n = 330,000); AID 485353, 2010; calls by dose curve; note: potency is the fitted concentration of half-maximal effect; 0% is about no effect; nearly all actives have a fitted effect of over 55% in size
SARS PLpro yeast-2: qHTS of Yeast-based Assay for SARS-CoV PLP: Hit Validation; shares compounds with SARS PLpro yeast-1; yeast expressing SARS-CoV PLpro, growth phenotype rescue; calls only; actives 19% (n = 1,000); call rule not given here
The depositor's hits bear a star; i = inactive; u = inconclusive; x = not tested or not shown; + = active, no number; [ ] = remark or other dose. Shown are actives, neighbours in structure and some others; about 12% of the full set was active somewhere. Unless noted, calls come from the whole dose curve; as a rule, active = well fitted curve in the direction sought with a large enough effect; inconclusive = small, poorly fitted or top-dose-only effect, or another doubt; inactive = no such curve, though single readings can be large; an effect the other way counts as inactive or inconclusive.

SMILES	Pf growth 96h	Pf growth 48h	Sm TGR block	SARS PLpro yeast-1	SARS PLpro yeast-2
CN(CC1CCCO1)S(=O)(=O)c1ccc(C(=O)Nc2ccc(S(N)(=O)=O)cc2)cc1 (stereo not drawn)	-5%	-16%	4%	0.4µM*	i
O=C(Nc1ccc(S(=O)(=O)N2CCCC2)cc1)c1ccc([N+](=O)[O-])o1	x	x	x	-5%	x
O=C(O)CCCCCN1C(=O)C(O)=C(C(=O)/C=C/c2ccccc2)C1c1ccccc1[N+](=O)[O-] (stereo not drawn)	9.3µM*	33%	-30%	-1%	x
CC(C)C[C@@]12C(=O)N(c3cccc(Cl)c3)C(=O)N1[C@H](c1ccc(Cl)cc1)[C@@H]1C(=O)N(C3CCCCC3)C(=O)[C@@H]12	64%	u	7%	-8%	x
Cc1ccccc1NC(=O)/C(=C\c1cccs1)NC(=O)c1ccco1	4%	-20%	1%	u	i
O=C(CSc1ccc(-c2ccccc2)nn1)N1CCCCC1	8%	86%	16%	-6%	x
COC(C(=O)Nc1ccc(F)cc1)c1ccccc1 (stereo not drawn)	8%	-2%	1%	16µM*	i
CCS(=O)(=O)C1=NN2C(=N)/C(=C\c3ccc(OS(=O)(=O)c4ccccc4)c(OC)c3)C(=O)N=C2S1	9.3µM*	u	u	2%	x
Cn1c(SCC(=O)N2CC(=O)Nc3ccccc32)nnc1C(F)(F)F	8%	-26%	-6%	-2%	x
COc1ccc(CCNC(=O)Cn2nnc(-c3ccccc3F)n2)cc1OC	u	x	1%	u	i
O=c1[nH]c(=S)n(C2CC2)c(O)c1/C=N/Nc1cccc2ccccc12	-98%	11%	35µM*	-6%	x
COc1cccc(CNC(=O)c2sc3nc4n(c(=O)c3c2C)CCC4)c1	x	x	5%	x	x
CCC(C)[C@H](N)c1nnc(SCc2ccc(Cl)c(Cl)c2)o1 (stereo partly drawn)	x	x	2%	x	x
Cc1ccc(S(=O)(=O)N2CCC(C(=O)NCCC3=CCCCC3)CC2)c(C)c1	u	u	-2%	-2%	x
COc1ccccc1N1CCN(C(=O)c2ccc3nc[nH]c3c2)CC1	1%	22%	-1%	10%	x
COc1ccc(CNC(=O)C[C@H]2C[C@H](C(=O)N3CCOCC3)[C@@]3(CCC4CCCC4)c4[nH]c5cc(CCC(=O)N(C)C)ccc5c4CCN3C2=O)cc1OC	x	x	x	u	i
COc1ccc2c(c1)CC/C(=C/c1ccncc1)C2=O	259%	-12%	4%	-61%	x
CCOP(=O)(c1ccccc1)c1nc(-c2ccccc2Cl)oc1N1CCCCC1 (stereo not drawn)	u	6.6µM*	4%	-33%	x
COc1ccc(C(Nc2ccccn2)c2oc(CO)cc(=O)c2O)cc1 (stereo not drawn)	-5%	7%	2.8µM*	11µM*	i
CC(Sc1n[nH]c(-c2ccccc2F)n1)C(=O)Nc1ccc(S(N)(=O)=O)cc1 (stereo not drawn)	u	u	0%	u	i
COc1ccccc1N1CCN(CCCNC(=O)c2cnn(-c3ccccc3)c2C2CCN(C(=O)OC(C)(C)C)CC2)CC1	x	x	1%	x	x
CCOc1ccc(CCNC(=O)C2CCCN(S(=O)(=O)N(C)c3ccc(F)cc3)C2)cc1 (stereo not drawn)	x	x	-2%	x	x
COc1ccc(Cl)cc1NC(=O)CSc1nnc(CNC(=O)c2ccco2)o1	u	10%	4%	-2%	x
CCSc1ccccc1C(=O)N1CCN(c2ccccc2F)CC1	-4%	u	3%	u	i
O=S(=O)(NCc1csc(-c2cccnc2)n1)c1ccc(F)cc1	34%	6%	0%	-3%	x
SMILES	Pf growth 96h	Pf growth 48h	Sm TGR block	SARS PLpro yeast-1	SARS PLpro yeast-2
CC(=O)c1ccc(NC(=O)CCc2c(C)nc3c(c2C)c(=O)n(C)c(=O)n3C)cc1	x	x	0%	x	x
O=C(CNS(=O)(=O)c1ccc2ccccc2c1)OCc1csc(-c2ccccc2)n1	u	-6%	-2%	3.2µM*	i
Cc1ccnc2nc(C(=O)OCC(=O)Nc3ccc4c(c3)OCCO4)nn12	x	x	x	u	i
COc1ccc(CC(=O)NNC2=Nc3cccc4cccc2c34)cc1OC	2%	9%	-4%	0%	x
Cn1cc(CNC(=O)c2ccc3nc(Cc4ccccc4F)oc3c2)cn1	13%	30%	-10%	-5%	x
Cc1ccc(CNC(=O)c2cn(C3CCCCC3)c(=O)c3c2c2ccccc2n3C)o1	52%	x	10µM*	u	+
CC(=O)c1cc(NC(=O)c2cccc(C(F)(F)F)c2)c(=O)oc1/C=C/N(C)C	48%	42%	5%	5%	x
S=C(NCc1ccccc1)Nc1ccncc1	u	u	-48%	-3%	x
CCc1ccc(C(=O)c2cn(CC(=O)Nc3cc(OC)ccc3OC)c3nc(C)ccc3c2=O)cc1	x	x	-1%	x	x

Screens (PubChem BioAssay)
